The target of test [1] is human CYP4F12, CYP4F12 (gene 66002) (UniProt Q9HCS2). The test can be described thus: NVS_ADME_hCYP4F12: NovaScreen (NVS) CYP450-related Enzyme Activity (ADME) Assay for human CYP4F12 (AID 2283111). The procedure, abridged:
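Cell-free fluorescence assay of recombinant human CYP4F12 activity on a specific substrate, read 0.5 h after dosing. Primary screen in duplicate at 10 uM, then concentration series for actives; loss of signal fitted against acetonitrile negative control.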

The target of test [2] is human Acetylcholinesterase (AChE), ACHE (gene 43) (UniProt P22303). Kind of test: NVS_ENZ_hAChE: NovaScreen (NVS) Enzymatic Assay for human Acetylcholinesterase (AChE) (AID 2283129). The procedure, abridged:
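Cell-free colorimetric enzyme-activity assay; compounds read 0.33 hour after dosing, loss of signal vs DMSO baseline. Primary screen in duplicate at 25 uM single concentration, with active compounds retested in concentration series.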

Test [3] has as its target human AMP-activated Protein Kinase, alpha 1 (AMPKa1), PRKAA1 (gene 5562) (UniProt Q13131). The test can be described thus: NVS_ENZ_hAMPKa1: NovaScreen (NVS) Enzymatic Assay for human AMP-activated Protein Kinase, alpha 1 (AMPKa1) (AID 2283130). In short, it runs like this: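 Recombinant human AMPKα1 activity was measured cell-free by fluorescent substrate conversion with electrophoretic mobility-shift separation, 1 h after dosing. Duplicate single-point screening was at 25 uM; actives (≥30% inhibition) were retested in concentration-response up to 50 uM.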

The target in test [4] is rat CYP1A2, Cyp1a2 (gene 24297) (UniProt P04799). Kind of test: NVS_ADME_rCYP1A2: NovaScreen (NVS) CYP450-related Enzyme Activity (ADME) Assay for rat CYP1A2 (AID 2283115). In short, it runs like this: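 Cell-free recombinant rat enzyme with fluorogenic substrate, read by fluorescence intensity 1 hour after dosing. Loss of signal versus acetonitrile negative control; primary screen at 10 uM in duplicate, actives followed in concentration series.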

The test system of test [5] is rat Monoamine Oxidase, MAO-A, Central (MAOAC), gene 29253. Kind of test: NVS_ENZ_rMAOAC: NovaScreen (NVS) Enzymatic Assay for rat Monoamine Oxidase, MAO-A, Central (MAOAC) (AID 2283243).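 Further: potency refers to inhibition seen as signal drop below DMSO baseline.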 In short, it runs like this:
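Inhibition of rat brain-derived MAO-A was read by scintillation counting after 1.5 h exposure. Compounds screened first at 25 uM in duplicate, then in dose series if active.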

Test [6] has as its target human Fibroblast Growth Factor Receptor 1 (FGFR1), FGFR1 (gene 2260) (UniProt P11362). Kind of test: NVS_ENZ_hFGFR1: NovaScreen (NVS) Enzymatic Assay for human Fibroblast Growth Factor Receptor 1 (FGFR1) (AID 2283159).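 On AC50: hits lower the signal so potencies describe inhibitors of the kinase.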 The procedure, abridged:
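Cell-free recombinant kinase with fluorescent substrate, product separated by electrophoretic mobility shift; read 1 hour after dosing, loss of signal relative to DMSO. Initial screen in duplicate at 25 uM, actives followed in concentration series.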

For test [7], the target named is Protein deacetylase HDAC6 (Homo sapiens) (UniProt Q9UBN7). Kind of test: NVS_ENZ_hHDAC6: NovaScreen (NVS) Enzymatic Assay for human Histone Deacetylase 6 (HDAC6) (AID 2283164). The procedure, abridged:
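Recombinant human HDAC6 with fluorescent substrate, 1 h; product separated from substrate by electrophoretic mobility shift. Primary screen in duplicate at 25 uM; actives retested singly in concentration-response up to 50 uM, fitted relative to DMSO.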

In test [8] the target is human p21 Activated Kinase 4 (PAK4), PAK4 (gene 10298) (UniProt O96013). Kind of test: NVS_ENZ_hPAK4: NovaScreen (NVS) Enzymatic Assay for human p21 Activated Kinase 4 (PAK4) (AID 2283189). In short, it runs like this: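 Cell-free recombinant human PAK4 activity assay; fluorescent substrate and product separated by electrophoretic mobility shift, read 1 h after dosing. Initially tested in duplicate at 25 uM, relative to DMSO baseline.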

The nature of test [9]: CCTE_Harrill_HTTr_Apoptosis_PRF_DMEM_12hr: (Pilot) CCTE's 12-hour Apoptosis Assessment for the High-Throughput Transcriptomics (HTTr) Platform, in MCF-7 cells cultured in phenol red-free DMEM + 10% charcoal-stripped fetal bovine serum, Harrill Lab (AID 2283985; active means hit-call score of the fitted dose curve at least 0.9, where 1 is the maximum; inactive means score below 0.9). The procedure, abridged:
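MCF-7 cells in phenol red-free DMEM with 10% charcoal-stripped FBS, eight-point dilution series, 12 h exposure. Caspase-3/7 activation imaged by high content imaging with CellEvent Green reagent; bidirectional fit vs DMSO.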

In test [10] the target is rat Monoamine Oxidase, MAO-B, Peripheral (MAOBP), Maob (gene 25750) (UniProt P19643). The test can be described thus: NVS_ENZ_rMAOBP: NovaScreen (NVS) Enzymatic Assay for rat Monoamine Oxidase, MAO-B, Peripheral (MAOBP) (AID 2283242).
For test [11], the target named is rat Oxytocin Receptor (OXT), Oxtr (gene 25342) (UniProt P70536). Kind of test: NVS_GPCR_rOXT: NovaScreen (NVS) G Protein-Coupled Receptor Assay for rat Oxytocin Receptor (OXT) (AID 2283330). In short, it runs like this:
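Radioligand displacement on rat uterine membranes, 1 h incubation, filter-based scintillation counting. Chemicals were screened in duplicate at 25 uM, and those passing threshold were retested in concentration-response up to 50 uM. Loss of binding was fitted versus DMSO.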

Test [12] deals with Norway rat Vesicular Monoamine Transporter (VMAT2), neurotransmitter transporter, Slc18a2 (gene 25549) (UniProt Q01827). Kind of test: NVS_TR_rVMAT2: NovaScreen (NVS) Transporter Assay for Norway rat Vesicular Monoamine Transporter (VMAT2), neurotransmitter transporter (AID 2283376).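 Further: actives lower the bound radioligand signal below the DMSO level.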 In short, it runs like this:
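Radioligand displacement binding on rat forebrain tissue preparation, filter-based scintillation read-out 1 hour after dosing. Primary screen in duplicate at 25 uM, then concentration series for actives; loss of signal versus DMSO.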

Test [13] has as its target Cytochrome P450 2C18 (Homo sapiens) (UniProt P33260). Kind of test: NVS_ADME_hCYP2C18: NovaScreen (NVS) CYP450-related Enzyme Activity (ADME) Assay for human CYP2C18 (AID 2283103; active means hit-call score of the fitted dose curve at least 0.9, where 1 is the maximum; inactive means score below 0.9). In short, it runs like this: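 Cell-free recombinant human CYP2C18 with fluorogenic substrate; fluorescence intensity read 0.5 h after dosing. Single-point screen at 10 uM in duplicate, then concentration-response up to 20 uM; loss of signal fitted against acetonitrile baseline.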

The subject of a further test is rat CYP2B1, gene 24300. The test can be described thus: NVS_ADME_rCYP2B1: NovaScreen (NVS) CYP450-related Enzyme Activity (ADME) Assay for rat CYP2B1 (AID 2283117). In short, it runs like this: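 Recombinant rat CYP2B1 with fluorogenic substrate, read at 0.75 h. Primary screen in duplicate at 10 uM; compounds meeting threshold (e.g., 30% inhibition) re-run in concentration-response up to 20 uM. Fitted against acetonitrile control.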

Test [14] has as its target rat CYP2D1, Cyp2d1 (gene 266684) (UniProt P10633). Kind of test: NVS_ADME_rCYP2D1: NovaScreen (NVS) CYP450-related Enzyme Activity (ADME) Assay for rat CYP2D1 (AID 2283122). The procedure, abridged: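 Cell-free fluorescence enzyme-activity assay on extracted rat CYP2D1 protein, read 0.75 h after dosing. Primary screen in duplicate at 10 uM; qualifying chemicals then run in concentration-response to 20 uM max, loss-of-signal versus acetonitrile baseline.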

Test [15] concerns the target rat CYP2C12, Cyp2c12 (gene 25011) (UniProt P11510). The test can be described thus: NVS_ADME_rCYP2C12: NovaScreen (NVS) CYP450-related Enzyme Activity (ADME) Assay for rat CYP2C12 (AID 2283119). The procedure, abridged: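 Cell-free recombinant rat CYP2C12 activity read by fluorescence 0.5 h after dosing; loss of signal versus acetonitrile control. Primary screen in duplicate at 10 uM; actives then run in concentration-response format.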

For test [16], the target named is human Caspase 2 (CASP2), CASP2 (gene 835) (UniProt P42575). Kind of test: NVS_ENZ_hCASP2: NovaScreen (NVS) Enzymatic Assay for human Caspase 2 (CASP2) (AID 2283135). The procedure, abridged:
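E. coli-expressed enzyme in a cell-free protease assay, fluorescence read 1 h after dosing. Compounds at 25 uM in duplicate, with concentration-response up to 50 uM for hits; loss of signal against DMSO baseline.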

Test [17] deals with human Aurora Kinase A - serine/threonine-protein Kinase 6 (AurA), AURKA (gene 6790) (UniProt O14965). Kind of test: NVS_ENZ_hAurA: NovaScreen (NVS) Enzymatic Assay for human Aurora Kinase A - serine/threonine-protein Kinase 6 (AurA) (AID 2283142). In short, it runs like this: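 Cell-free enzymatic assay with human Aurora A, 1 hour after dosing. Fluorescent substrate turnover detected after electrophoretic mobility shift separation of substrate and product. Screened at 25 uM, actives retested in concentration-response up to 50 uM.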

Test [18] deals with human IkappaB Kinase alpha (IKKa), CHUK (gene 1147) (UniProt O15111). Kind of test: NVS_ENZ_hIKKa: NovaScreen (NVS) Enzymatic Assay for human IkappaB Kinase alpha (IKKa) (AID 2283167). In short, it runs like this:
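Cell-free recombinant human IKKa with fluorescent substrate, product separated by electrophoretic mobility shift; read 1 hour after dosing. Primary screen duplicate at 25 uM, actives then concentration-response up to 50 uM; loss of signal relative to DMSO.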

Test [19] has as its target human Phosphatase and Tensin Homolog (PTEN), PTEN (gene 5728) (UniProt P60484). Kind of test: NVS_ENZ_hPTEN: NovaScreen (NVS) Enzymatic Assay for human Phosphatase and Tensin Homolog (PTEN) (AID 2283203). The procedure, abridged: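 Cell-free recombinant human PTEN with fluorescent substrate; product separated by electrophoretic mobility shift and read by fluorescence 1 h after dosing. Primary screen in duplicate at 25 uM, actives followed in concentration series versus DMSO.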

In test [20] the target is human Protein Tyrosine Phosphatase Non-receptor Type 2 (PTPN2), PTPN2 (gene 5771) (UniProt P17706). Kind of test: NVS_ENZ_hPTPN2: NovaScreen (NVS) Enzymatic Assay for human Protein Tyrosine Phosphatase Non-receptor Type 2 (PTPN2) (AID 2283207). The procedure, abridged: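 Cell-free recombinant enzyme with fluorescent substrate, product separated by electrophoretic mobility shift; read 1 h after dosing. Primary screen single concentration (25 uM) in duplicate; actives followed in concentration series; loss of signal versus DMSO.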

The target in test [21] is rat Corticotropin Releasing Factor Receptor (CRF), Crhr1 (gene 58959) (UniProt P35353). Kind of test: NVS_GPCR_rCRF: NovaScreen (NVS) G Protein-Coupled Receptor Assay for rat Corticotropin Releasing Factor Receptor (CRF) (AID 2283300). The procedure, abridged: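 Rat cortical membranes used as receptor source in a radioligand competitive displacement binding assay; scintillation read 2 h after dosing. Primary screen run in duplicate at 25 uM; loss of signal versus DMSO baseline indicates binding.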

Twelve molecules from PubChem BioAssay (EPA / NIEHS) can be followed below.

Records with an inconclusive call do not appear. Activity calls are given as the source filed them. How the source made its calls, unless noted: active means hit-call score of the fitted dose curve at least 0.9, where 1 is the maximum; inconclusive means response in the unintended direction; inactive means score below 0.9.

human CYP4F12, CYP4F12 (gene 66002), sequence (Q9HCS2 whole entry, looked up): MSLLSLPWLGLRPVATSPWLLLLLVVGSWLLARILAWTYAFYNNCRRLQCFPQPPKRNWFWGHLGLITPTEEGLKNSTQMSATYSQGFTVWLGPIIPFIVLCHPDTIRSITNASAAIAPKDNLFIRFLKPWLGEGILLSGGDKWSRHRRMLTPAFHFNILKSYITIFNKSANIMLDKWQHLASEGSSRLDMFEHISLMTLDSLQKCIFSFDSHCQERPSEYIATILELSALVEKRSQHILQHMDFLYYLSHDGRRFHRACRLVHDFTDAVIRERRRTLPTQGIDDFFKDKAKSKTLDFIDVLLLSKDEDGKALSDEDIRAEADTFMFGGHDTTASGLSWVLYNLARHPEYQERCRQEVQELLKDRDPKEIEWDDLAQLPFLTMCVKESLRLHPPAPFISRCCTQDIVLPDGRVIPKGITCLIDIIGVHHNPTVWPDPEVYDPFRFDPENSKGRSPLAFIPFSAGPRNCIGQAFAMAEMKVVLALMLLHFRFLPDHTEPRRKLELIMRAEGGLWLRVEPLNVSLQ
rat CYP1A2, Cyp1a2 (gene 24297), sequence (P04799 whole entry, looked up): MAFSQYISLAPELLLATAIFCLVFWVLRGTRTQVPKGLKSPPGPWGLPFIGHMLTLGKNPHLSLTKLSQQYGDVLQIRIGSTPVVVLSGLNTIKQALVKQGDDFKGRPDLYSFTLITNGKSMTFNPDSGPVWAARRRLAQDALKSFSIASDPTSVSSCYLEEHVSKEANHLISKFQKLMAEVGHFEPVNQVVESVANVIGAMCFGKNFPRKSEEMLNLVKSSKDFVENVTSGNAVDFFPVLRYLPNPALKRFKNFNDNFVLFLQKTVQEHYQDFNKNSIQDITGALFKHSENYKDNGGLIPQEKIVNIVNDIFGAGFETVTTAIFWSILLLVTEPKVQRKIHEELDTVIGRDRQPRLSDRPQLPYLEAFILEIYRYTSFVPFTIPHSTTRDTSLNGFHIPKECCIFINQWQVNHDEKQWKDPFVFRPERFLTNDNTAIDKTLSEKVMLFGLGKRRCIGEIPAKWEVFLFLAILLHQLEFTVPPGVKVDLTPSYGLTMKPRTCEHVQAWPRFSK
human Acetylcholinesterase (AChE), ACHE (gene 43), sequence (P22303 whole entry, looked up): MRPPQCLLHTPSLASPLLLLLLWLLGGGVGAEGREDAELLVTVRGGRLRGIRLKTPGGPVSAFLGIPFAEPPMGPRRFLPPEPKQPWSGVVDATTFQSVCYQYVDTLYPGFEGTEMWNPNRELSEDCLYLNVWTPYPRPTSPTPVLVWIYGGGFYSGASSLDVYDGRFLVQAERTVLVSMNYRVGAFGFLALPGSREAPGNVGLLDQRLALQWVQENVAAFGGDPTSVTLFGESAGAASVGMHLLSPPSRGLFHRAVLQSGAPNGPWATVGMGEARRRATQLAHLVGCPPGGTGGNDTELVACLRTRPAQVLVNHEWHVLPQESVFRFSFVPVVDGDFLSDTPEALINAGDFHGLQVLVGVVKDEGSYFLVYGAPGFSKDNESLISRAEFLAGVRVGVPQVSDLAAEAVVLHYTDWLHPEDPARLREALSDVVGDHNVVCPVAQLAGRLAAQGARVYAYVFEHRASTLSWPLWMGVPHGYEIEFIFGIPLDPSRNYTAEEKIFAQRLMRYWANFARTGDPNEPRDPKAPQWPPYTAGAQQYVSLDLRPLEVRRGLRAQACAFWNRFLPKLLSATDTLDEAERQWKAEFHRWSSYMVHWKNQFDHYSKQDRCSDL
human AMP-activated Protein Kinase, alpha 1 (AMPKa1), PRKAA1 (gene 5562), sequence (Q13131 whole entry, looked up): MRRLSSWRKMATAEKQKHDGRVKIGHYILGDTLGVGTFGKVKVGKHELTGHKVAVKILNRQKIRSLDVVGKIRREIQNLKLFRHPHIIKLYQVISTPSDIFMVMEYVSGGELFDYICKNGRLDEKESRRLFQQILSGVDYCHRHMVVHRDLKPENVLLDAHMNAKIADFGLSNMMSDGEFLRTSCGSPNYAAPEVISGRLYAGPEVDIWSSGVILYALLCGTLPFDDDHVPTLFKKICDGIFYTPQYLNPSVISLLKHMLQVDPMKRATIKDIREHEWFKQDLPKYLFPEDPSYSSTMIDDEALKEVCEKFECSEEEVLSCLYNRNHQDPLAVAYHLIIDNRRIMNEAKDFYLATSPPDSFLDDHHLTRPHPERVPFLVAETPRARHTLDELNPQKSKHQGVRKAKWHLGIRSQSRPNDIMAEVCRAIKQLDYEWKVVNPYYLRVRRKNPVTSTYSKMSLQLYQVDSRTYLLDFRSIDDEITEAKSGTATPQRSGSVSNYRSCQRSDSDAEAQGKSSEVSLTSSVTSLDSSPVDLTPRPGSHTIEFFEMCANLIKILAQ
rat Monoamine Oxidase, MAO-B, Peripheral (MAOBP), Maob (gene 25750), sequence (P19643 whole entry, looked up): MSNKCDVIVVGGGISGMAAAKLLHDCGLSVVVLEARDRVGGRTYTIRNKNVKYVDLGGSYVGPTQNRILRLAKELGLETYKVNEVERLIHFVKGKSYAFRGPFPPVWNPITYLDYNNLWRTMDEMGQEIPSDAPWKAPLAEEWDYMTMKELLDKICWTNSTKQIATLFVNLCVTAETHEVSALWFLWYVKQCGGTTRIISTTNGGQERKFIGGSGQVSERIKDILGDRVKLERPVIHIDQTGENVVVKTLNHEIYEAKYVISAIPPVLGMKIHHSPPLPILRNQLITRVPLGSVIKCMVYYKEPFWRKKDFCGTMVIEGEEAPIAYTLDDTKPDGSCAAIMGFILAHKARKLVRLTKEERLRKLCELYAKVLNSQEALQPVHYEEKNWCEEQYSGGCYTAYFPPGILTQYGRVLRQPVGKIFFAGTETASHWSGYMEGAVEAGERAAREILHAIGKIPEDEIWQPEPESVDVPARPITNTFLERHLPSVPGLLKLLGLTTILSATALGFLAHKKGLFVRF
Cytochrome P450 2C18 (Homo sapiens), sequence (P33260 whole entry, looked up): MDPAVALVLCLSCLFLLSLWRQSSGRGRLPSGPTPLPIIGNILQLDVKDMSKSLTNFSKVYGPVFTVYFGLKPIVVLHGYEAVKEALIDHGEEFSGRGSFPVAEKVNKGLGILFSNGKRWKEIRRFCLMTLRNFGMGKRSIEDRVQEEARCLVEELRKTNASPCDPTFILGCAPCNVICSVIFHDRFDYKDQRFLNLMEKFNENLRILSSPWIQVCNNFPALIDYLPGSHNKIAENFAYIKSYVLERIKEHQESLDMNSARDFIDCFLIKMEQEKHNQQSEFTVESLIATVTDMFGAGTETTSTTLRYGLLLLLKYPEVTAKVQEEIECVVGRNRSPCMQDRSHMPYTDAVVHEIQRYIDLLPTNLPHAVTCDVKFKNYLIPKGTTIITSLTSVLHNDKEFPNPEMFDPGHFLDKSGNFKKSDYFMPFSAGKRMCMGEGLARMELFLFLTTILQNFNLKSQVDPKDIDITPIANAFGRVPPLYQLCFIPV
human Fibroblast Growth Factor Receptor 1 (FGFR1), FGFR1 (gene 2260), sequence (P11362 whole entry, looked up): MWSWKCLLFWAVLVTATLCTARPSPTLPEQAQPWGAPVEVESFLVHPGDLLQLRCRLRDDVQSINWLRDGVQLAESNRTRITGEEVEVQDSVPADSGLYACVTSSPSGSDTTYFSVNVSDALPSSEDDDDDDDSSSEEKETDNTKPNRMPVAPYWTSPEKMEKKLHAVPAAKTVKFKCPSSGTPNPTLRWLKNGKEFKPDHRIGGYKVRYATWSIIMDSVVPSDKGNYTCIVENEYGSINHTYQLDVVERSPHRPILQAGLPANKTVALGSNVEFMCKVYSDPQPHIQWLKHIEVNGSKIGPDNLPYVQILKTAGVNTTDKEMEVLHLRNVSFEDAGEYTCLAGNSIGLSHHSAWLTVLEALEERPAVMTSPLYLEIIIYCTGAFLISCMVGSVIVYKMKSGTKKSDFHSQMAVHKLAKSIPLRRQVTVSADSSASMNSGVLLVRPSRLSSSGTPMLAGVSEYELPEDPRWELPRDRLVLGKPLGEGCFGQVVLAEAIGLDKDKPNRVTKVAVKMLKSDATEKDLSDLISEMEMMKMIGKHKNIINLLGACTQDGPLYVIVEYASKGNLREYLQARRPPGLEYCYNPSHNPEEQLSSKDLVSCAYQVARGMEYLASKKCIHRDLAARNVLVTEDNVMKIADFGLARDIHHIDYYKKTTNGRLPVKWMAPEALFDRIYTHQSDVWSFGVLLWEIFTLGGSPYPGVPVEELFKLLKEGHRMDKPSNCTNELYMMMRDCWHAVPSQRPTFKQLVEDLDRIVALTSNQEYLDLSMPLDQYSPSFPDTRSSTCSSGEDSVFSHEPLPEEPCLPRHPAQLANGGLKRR
human p21 Activated Kinase 4 (PAK4), PAK4 (gene 10298), sequence (O96013 whole entry, looked up): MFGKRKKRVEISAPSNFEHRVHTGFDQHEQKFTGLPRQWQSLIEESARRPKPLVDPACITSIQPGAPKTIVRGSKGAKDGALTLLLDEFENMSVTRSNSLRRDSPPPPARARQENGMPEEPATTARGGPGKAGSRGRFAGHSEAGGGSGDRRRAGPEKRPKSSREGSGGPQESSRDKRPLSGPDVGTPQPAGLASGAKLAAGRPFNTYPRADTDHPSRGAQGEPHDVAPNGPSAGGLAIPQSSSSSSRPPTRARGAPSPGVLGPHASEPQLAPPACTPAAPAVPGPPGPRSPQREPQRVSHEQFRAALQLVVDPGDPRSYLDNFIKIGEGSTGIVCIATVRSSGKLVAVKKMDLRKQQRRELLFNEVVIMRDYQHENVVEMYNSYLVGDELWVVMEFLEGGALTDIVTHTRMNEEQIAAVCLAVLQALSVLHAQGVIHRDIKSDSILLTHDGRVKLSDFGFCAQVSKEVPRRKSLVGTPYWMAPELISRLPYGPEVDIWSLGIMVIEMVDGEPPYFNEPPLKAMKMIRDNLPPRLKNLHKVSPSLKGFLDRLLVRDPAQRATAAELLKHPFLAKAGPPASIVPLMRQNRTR
rat Oxytocin Receptor (OXT), Oxtr (gene 25342), sequence (P70536 whole entry, looked up): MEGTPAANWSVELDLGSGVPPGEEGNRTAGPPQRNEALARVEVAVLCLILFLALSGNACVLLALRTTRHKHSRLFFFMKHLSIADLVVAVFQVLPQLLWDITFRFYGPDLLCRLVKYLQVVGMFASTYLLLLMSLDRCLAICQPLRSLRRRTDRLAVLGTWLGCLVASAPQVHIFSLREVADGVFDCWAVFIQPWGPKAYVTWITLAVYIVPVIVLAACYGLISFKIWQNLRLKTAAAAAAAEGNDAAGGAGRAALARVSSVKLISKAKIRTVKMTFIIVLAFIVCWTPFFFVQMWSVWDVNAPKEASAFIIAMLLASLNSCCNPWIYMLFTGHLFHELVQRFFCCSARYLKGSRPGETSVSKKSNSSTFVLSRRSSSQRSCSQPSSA

Consider `CCCCCCCC(=O)O`, for which, in test [1], the AC50 was 4.61 µM (active). Moreover, the outcome in [2] and in test [3] was inactive.
On to `CC1=CC(=O)/C(=C(/C)O)C(=O)O1`, for which, in test [1], the AC50 was 1.52 µM (active).
Consider `O=C=NCCCCCCN=C=O`, for which the half-maximal activity concentration (AC50) in test [1] was 0.884 µM (active).
With `CO[Si](CCC1CCC2OC2C1)(OC)OC` (stereo not drawn), the molecule was classed as inactive in test [4].
For the molecule `O=C1c2ccccc2C(=O)c2c(O)ccc(O)c21`, in test [4], the outcome was inactive. Also, the concentration at half-maximal activity (AC50) in test [5] is 18.3 µM (active).
Turning to `CC[C@H](C)C(=O)O[C@H]1C[C@@H](C)C=C2C=C[C@H](C)[C@H](CC[C@@H]3C[C@@H](O)CC(=O)O3)[C@H]21`, the call in test [1], in test [6], in [7], in test [8] and in [9] was inactive.
Take `Cc1occc1C(=O)Nc1ccc(C(=O)N2CCC(F)(F)/C(=C\C(=O)N3CCC(N4CCCCC4)CC3)c3ccccc32)cc1`: the AC50 in [1] was 1.24 µM (active); in test [10] it was 9.05 µM (active); in [11], 0.119 µM (active); in [12], 5.73 µM (active).
As for `CNNCc1ccc(C(=O)NC(C)C)cc1`, the molecule was called inactive in test [4]. In addition, the AC50 in test [5] was 18 µM (active).
Take `C#CCOC(=O)[C@@H](C)Oc1ccc(Oc2ncc(Cl)cc2F)cc1`: the AC50 in [13] is 2.13 µM (active); in the test with rat CYP2B1, gene 24300, 1.36 µM (active); in test [14], 3.73 µM (active).
On to `CCOC(=O)C1=NOC(c2ccccc2)(c2ccccc2)C1`, for which, in test [4], the outcome was inactive.
For the molecule `c1ccc2c(c1)-c1cccc3c1c-2cc1ccccc13`, the molecule was called inactive in [2].
Turning to `S=C([S-])NCCNC(=S)[S-].[Mn+2]`, the AC50 in test [13] was 10 µM (active); in test [3] it was 8.83 µM (active); in [17] it was 1.79 µM (active); in [6] it was 19.1 µM (active); in test [18], 30.1 µM (active); in test [8], 5.91 µM (active). In addition, the AC50 in [19] is 0.933 µM (active); in test [20], 0.295 µM (active); in test [21], 12.5 µM (active). Moreover, the molecule was called inactive in [15], in test [2], in test [16], in test [10] and in [9].

The term AC50 denotes the midpoint of the concentration-response curve, whichever way the signal moves.
